# According to article PMC7862700, “An all-to-all approach to the identification of sequence-specific readers for epigenetic DNA modifications on cytosine”:
# Columns and labels:
# Assay in all cases: DAPPL (digital affinity profiling via proximity ligation, sequencing); 10 mM Tris-HCl pH 7.5, 50 mM NaCl, 1 mM DTT, 4% glycerol, room temperature, 30 min; GST-TFs on glutathione beads, 16-mer random dsDNA library, 0.1% formaldehyde crosslink after washing; high values mean tight binding
# [1] = biological target: T1, FLI1 (Homo sapiens, UniProt Q01543 1-452); conditions: protein: recombinant; tags: N-terminal GST; dsDNA, one strand shown
# T1 sequence: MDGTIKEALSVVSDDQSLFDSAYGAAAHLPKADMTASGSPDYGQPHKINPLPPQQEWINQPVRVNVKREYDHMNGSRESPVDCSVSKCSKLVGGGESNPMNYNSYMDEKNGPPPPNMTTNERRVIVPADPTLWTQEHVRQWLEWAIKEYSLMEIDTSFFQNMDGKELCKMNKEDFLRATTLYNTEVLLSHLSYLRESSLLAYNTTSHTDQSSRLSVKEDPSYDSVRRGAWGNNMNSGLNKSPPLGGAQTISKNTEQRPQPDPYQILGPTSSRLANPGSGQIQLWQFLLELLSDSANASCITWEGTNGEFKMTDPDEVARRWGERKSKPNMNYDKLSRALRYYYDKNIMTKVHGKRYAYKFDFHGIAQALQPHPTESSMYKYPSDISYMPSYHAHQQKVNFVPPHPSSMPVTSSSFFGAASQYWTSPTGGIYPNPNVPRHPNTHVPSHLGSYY
# How it was run: (§1)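 Pools were built from human transcription factors expressed in yeast as GST fusions, captured on glutathione beads and DNA-barcoded, along with a tag-only sample. Incubation with 200 nmole of a 16-mer random double-stranded DNA library lasted 30 min at room temperature in Tris/NaCl/DTT/glycerol buffer, and was followed by washing, 0.1% formaldehyde crosslinking, proximity ligation, PCR amplification and Illumina NextSeq500 sequencing. Binding signal is the quotient of each hexamer's read frequency for a factor and its frequency for the tag-only sample.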
# [2] = biological target: T2, ELK1 (Homo sapiens, UniProt P19419 1-428); conditions: protein: recombinant; tags: N-terminal GST; dsDNA, one strand shown
# T2 sequence: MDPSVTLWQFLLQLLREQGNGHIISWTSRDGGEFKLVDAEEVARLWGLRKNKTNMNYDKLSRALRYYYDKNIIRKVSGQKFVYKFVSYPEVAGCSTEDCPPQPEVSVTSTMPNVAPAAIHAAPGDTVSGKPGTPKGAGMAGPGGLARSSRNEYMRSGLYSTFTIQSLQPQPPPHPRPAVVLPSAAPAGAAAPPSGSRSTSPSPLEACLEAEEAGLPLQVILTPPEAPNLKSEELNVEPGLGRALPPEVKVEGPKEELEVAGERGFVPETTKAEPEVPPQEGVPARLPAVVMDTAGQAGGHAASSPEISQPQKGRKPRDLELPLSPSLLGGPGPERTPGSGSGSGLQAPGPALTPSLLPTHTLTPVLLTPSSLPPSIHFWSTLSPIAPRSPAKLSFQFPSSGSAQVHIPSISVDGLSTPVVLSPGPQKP
# How it was run: as §1
# [3] = biological target: T3, GABPA (Homo sapiens, UniProt Q06546 1-454); conditions: protein: recombinant; tags: N-terminal GST; dsDNA, one strand shown
# T3 sequence: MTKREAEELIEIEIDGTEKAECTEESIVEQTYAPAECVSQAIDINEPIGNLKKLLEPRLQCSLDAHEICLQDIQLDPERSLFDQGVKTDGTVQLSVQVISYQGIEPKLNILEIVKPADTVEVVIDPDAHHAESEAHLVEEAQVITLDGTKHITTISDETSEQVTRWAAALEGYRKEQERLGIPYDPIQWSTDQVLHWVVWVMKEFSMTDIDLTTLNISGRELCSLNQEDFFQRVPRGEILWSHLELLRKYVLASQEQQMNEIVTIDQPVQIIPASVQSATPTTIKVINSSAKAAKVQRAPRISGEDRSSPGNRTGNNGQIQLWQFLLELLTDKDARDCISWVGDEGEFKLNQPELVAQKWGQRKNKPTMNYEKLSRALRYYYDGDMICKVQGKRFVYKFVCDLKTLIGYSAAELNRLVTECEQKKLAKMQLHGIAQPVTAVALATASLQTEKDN
# How it was run: as §1
# [4] = biological target: T4, ERG (Homo sapiens, UniProt P11308 1-479); conditions: protein: recombinant; tags: N-terminal GST; dsDNA, one strand shown
# T4 sequence: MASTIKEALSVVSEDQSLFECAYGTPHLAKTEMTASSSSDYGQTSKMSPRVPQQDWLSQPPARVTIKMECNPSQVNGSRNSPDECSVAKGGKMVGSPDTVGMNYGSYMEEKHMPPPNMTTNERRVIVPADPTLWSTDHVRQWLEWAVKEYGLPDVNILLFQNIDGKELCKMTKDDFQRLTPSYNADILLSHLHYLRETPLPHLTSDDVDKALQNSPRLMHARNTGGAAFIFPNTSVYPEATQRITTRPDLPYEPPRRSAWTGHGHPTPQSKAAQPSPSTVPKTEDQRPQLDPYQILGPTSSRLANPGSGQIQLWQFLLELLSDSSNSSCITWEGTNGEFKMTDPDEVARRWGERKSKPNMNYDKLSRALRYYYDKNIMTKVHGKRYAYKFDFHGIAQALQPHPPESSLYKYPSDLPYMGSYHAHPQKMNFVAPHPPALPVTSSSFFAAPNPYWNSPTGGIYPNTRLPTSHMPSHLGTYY
# How it was run: as §1
# [5] = biological target: ELF1 (Homo sapiens, UniProt P32519 1-619); conditions: protein: recombinant; tags: N-terminal GST; dsDNA, one strand shown
# How it was run: as §1
# [6] = biological target: T5, EHF (Homo sapiens, UniProt Q9NZC4 1-300); conditions: protein: recombinant; tags: N-terminal GST; dsDNA, one strand shown
# T5 sequence: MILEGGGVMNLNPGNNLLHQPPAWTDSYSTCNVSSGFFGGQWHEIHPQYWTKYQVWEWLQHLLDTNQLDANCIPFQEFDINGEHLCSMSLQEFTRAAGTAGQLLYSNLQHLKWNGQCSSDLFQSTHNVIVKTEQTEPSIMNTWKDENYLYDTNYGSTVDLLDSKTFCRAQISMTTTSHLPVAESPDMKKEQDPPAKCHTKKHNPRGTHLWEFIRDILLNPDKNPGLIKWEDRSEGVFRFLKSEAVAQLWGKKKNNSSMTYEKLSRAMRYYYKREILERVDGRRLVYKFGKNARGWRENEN
# How it was run: as §1
# [7] = biological target: SPI1 (Homo sapiens, UniProt P17947 1-270); conditions: protein: recombinant; tags: N-terminal GST; dsDNA, one strand shown
# How it was run: as §1
# [8] = biological target: SPIB (Homo sapiens, UniProt Q01892 1-262); conditions: protein: recombinant; tags: N-terminal GST; dsDNA, one strand shown
# How it was run: as §1
# [9] = biological target: T6, ELK3 (Homo sapiens, UniProt P41970 1-407); conditions: protein: recombinant; tags: N-terminal GST; dsDNA, one strand shown
# T6 sequence: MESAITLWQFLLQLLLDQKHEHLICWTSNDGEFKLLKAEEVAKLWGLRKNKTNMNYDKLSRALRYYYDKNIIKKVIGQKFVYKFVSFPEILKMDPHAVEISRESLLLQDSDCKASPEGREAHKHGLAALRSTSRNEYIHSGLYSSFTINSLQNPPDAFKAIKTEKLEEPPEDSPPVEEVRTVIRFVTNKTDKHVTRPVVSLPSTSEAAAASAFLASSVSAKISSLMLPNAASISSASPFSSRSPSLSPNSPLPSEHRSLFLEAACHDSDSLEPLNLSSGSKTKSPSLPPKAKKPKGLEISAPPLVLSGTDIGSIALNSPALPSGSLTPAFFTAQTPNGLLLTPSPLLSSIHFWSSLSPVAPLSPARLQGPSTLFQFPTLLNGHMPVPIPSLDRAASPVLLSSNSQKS
# How it was run: as §1
# [10] = biological target: T7, FEV (Homo sapiens, UniProt Q99581 1-238); conditions: protein: recombinant; tags: N-terminal GST; dsDNA, one strand shown
# T7 sequence: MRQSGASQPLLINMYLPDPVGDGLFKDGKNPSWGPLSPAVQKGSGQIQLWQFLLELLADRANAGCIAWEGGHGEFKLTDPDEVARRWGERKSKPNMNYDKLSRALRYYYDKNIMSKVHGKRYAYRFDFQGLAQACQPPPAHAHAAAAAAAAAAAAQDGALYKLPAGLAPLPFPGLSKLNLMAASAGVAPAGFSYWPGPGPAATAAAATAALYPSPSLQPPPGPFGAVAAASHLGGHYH
# How it was run: as §1
# [11] = biological target: ETV5 (Homo sapiens, UniProt P41161 1-510); conditions: protein: recombinant; tags: N-terminal GST; dsDNA, one strand shown
# How it was run: as §1
# [12] = biological target: HSF1 (Homo sapiens, UniProt Q00613 1-529); conditions: protein: recombinant; tags: N-terminal GST; chain copies: 3; dsDNA, one strand shown
# How it was run: as §1
# [13] = biological target: T8, SPIC (Homo sapiens, UniProt Q8N5J4 1-248); conditions: protein: recombinant; tags: N-terminal GST; dsDNA, one strand shown
# T8 sequence: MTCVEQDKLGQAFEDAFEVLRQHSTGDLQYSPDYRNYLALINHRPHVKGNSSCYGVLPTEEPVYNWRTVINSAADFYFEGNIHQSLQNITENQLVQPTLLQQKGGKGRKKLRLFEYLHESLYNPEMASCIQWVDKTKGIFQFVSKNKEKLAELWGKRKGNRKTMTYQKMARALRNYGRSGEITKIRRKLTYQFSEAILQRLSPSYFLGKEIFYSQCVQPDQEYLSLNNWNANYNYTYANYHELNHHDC
# How it was run: as §1
# [14] = biological target: ELF4 (Homo sapiens, UniProt Q99607 1-663); conditions: protein: recombinant; tags: N-terminal GST; dsDNA, one strand shown
# How it was run: as §1
# [15] = biological target: T9, ELK4 (Homo sapiens, UniProt P28324-2 1-405); conditions: protein: recombinant; tags: N-terminal GST; dsDNA, one strand shown
# T9 sequence: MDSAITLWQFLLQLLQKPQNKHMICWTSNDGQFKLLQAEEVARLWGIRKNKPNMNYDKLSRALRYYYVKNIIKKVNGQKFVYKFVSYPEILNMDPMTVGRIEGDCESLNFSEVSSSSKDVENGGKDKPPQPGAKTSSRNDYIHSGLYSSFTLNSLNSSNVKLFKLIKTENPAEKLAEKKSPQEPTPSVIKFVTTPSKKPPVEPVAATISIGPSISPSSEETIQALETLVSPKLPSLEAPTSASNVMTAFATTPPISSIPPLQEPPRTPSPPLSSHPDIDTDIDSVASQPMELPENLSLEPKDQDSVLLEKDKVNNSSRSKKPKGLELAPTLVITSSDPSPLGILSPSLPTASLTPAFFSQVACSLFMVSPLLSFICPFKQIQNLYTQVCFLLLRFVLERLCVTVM
# How it was run: as §1
# [16] = biological target: T10, ETV2 (Homo sapiens, UniProt O00321 1-342); conditions: protein: recombinant; tags: N-terminal GST; dsDNA, one strand shown
# T10 sequence: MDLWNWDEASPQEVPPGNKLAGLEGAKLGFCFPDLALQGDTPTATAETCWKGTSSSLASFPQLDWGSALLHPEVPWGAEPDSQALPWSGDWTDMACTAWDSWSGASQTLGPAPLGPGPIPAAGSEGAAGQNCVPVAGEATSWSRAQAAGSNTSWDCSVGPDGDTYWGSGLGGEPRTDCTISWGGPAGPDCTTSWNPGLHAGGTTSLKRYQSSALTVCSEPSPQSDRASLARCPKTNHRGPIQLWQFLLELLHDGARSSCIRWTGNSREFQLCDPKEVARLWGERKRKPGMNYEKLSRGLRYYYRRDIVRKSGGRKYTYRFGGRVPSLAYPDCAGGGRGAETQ
# How it was run: as §1
# [17] = biological target: T11, ELF3 (Homo sapiens, UniProt P78545 1-371); conditions: protein: recombinant; tags: N-terminal GST; dsDNA, one strand shown
# T11 sequence: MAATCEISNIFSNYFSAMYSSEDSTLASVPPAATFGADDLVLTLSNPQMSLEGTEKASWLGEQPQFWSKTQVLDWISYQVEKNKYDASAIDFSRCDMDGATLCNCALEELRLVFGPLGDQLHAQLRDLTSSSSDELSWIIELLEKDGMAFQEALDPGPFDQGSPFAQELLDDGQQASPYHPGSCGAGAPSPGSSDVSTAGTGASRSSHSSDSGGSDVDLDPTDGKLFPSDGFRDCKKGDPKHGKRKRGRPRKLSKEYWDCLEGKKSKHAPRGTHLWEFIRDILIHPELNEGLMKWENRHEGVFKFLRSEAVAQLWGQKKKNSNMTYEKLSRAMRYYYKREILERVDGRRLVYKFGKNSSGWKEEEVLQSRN
# How it was run: as §1
# [18] = biological target: CRX (Homo sapiens, UniProt O43186 1-299); conditions: protein: recombinant; tags: N-terminal GST; dsDNA, one strand shown
# How it was run: as §1
# [19] = biological target: ETV1 (Homo sapiens, UniProt P50549 1-477); conditions: protein: recombinant; tags: N-terminal GST; dsDNA, one strand shown
# How it was run: as §1
# Sequence of ETV1 (P50549 whole entry): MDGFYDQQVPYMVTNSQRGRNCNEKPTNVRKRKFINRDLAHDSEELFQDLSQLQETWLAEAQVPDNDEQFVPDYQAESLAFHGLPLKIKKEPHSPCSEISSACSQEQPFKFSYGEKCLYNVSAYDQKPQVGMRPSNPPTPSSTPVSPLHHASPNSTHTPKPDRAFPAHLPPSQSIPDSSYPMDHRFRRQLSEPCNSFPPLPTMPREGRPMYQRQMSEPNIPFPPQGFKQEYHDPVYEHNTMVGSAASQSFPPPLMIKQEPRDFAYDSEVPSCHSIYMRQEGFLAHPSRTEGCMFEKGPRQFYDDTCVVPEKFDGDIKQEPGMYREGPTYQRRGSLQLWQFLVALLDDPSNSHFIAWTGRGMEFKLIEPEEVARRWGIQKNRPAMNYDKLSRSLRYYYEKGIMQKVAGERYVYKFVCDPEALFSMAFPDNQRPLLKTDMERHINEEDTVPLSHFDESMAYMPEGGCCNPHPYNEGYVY
# Sequence of ELF1 (P32519 whole entry): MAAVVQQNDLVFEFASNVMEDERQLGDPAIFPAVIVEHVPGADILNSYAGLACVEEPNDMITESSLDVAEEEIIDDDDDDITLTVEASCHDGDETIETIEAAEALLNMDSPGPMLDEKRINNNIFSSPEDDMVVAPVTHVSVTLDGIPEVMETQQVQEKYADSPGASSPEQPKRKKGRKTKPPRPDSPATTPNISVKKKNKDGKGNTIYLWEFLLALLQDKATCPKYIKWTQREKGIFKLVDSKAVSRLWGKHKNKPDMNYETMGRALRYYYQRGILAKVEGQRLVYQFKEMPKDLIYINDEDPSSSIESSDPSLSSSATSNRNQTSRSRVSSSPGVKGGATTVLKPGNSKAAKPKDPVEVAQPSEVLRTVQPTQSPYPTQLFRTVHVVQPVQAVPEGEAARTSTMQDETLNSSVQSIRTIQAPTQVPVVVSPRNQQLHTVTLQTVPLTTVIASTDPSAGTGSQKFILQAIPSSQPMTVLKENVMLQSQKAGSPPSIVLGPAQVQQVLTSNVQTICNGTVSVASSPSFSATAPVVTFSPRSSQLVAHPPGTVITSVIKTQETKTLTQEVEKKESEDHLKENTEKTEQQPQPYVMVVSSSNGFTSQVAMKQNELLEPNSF
# Sequence of ETV5 (P41161 whole entry): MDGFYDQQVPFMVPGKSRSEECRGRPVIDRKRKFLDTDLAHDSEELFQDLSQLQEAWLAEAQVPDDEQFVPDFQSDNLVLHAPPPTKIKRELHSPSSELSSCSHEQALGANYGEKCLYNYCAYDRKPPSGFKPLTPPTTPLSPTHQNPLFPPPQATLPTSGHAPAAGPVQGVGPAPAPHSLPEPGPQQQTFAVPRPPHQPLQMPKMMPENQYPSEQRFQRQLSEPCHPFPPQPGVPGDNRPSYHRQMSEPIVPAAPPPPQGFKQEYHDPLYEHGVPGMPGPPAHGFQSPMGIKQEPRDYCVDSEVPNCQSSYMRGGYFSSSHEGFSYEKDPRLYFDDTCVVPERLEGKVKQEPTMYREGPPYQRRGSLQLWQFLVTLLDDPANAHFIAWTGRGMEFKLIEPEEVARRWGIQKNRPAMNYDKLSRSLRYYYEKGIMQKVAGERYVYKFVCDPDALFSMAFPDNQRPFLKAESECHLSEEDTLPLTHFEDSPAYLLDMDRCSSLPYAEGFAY
# Sequence of SPIB (Q01892 whole entry): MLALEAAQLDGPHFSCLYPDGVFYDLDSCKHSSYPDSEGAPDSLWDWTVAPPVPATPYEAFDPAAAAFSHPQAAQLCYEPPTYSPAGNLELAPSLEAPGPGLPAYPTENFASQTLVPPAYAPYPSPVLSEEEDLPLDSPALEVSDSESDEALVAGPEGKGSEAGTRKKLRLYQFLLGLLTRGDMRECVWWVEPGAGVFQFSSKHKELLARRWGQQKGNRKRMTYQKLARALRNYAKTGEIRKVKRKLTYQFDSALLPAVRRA
# Sequence of CRX (O43186 whole entry): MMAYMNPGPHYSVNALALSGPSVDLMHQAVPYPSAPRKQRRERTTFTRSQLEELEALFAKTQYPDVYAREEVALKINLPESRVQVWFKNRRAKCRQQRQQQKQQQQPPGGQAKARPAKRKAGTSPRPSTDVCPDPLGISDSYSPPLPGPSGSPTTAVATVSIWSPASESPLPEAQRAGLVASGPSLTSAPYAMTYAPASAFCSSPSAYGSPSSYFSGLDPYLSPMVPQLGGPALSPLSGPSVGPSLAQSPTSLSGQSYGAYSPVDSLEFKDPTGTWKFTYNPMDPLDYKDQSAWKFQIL
# Sequence of ELF4 (Q99607 whole entry): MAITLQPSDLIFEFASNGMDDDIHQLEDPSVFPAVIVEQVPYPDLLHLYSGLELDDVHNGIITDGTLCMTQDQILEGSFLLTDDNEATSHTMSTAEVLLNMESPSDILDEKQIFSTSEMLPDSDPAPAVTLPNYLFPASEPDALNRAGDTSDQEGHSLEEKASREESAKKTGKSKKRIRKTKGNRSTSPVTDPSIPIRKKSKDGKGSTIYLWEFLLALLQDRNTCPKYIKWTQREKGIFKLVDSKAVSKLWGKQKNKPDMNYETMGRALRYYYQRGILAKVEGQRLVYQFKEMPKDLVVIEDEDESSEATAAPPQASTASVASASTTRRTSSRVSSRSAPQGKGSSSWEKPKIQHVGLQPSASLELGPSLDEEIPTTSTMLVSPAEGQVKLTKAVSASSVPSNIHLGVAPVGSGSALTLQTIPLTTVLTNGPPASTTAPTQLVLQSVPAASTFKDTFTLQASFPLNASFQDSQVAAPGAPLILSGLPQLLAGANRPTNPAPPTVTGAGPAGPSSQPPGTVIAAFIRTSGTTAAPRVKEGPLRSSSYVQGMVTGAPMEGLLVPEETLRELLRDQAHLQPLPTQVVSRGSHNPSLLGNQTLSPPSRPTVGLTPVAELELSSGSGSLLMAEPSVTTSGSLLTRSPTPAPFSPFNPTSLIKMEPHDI
# Sequence of HSF1 (Q00613 whole entry): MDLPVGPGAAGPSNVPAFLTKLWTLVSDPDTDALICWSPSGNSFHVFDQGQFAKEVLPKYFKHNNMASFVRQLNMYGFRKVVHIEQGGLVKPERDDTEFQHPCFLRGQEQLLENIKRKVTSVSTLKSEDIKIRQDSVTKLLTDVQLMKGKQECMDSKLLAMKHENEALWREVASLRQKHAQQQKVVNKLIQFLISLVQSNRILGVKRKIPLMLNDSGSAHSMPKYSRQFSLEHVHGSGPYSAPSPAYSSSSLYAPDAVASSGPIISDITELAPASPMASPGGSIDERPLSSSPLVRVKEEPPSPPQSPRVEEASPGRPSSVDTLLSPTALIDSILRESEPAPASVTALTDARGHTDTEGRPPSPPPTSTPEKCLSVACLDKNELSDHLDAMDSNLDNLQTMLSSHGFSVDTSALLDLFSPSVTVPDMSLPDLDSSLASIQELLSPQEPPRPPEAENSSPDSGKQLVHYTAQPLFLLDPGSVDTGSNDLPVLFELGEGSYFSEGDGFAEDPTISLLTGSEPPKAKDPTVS
sequence,measurement,setting,value
CAACTC,binding signal,[1],"1.37 fold enrichment (6-mer frequency, TF over GST control)"
same,binding signal,[2],"1.23 fold enrichment (6-mer frequency, TF over GST control)"
same,binding signal,[3],"1.3 fold enrichment (6-mer frequency, TF over GST control)"
same,binding signal,[4],"1.28 fold enrichment (6-mer frequency, TF over GST control)"
same,binding signal,[5],"1.34 fold enrichment (6-mer frequency, TF over GST control)"
same,binding signal,[6],"1.19 fold enrichment (6-mer frequency, TF over GST control)"
same,binding signal,[7],"1.31 fold enrichment (6-mer frequency, TF over GST control)"
same,binding signal,[8],"1.22 fold enrichment (6-mer frequency, TF over GST control)"
same,binding signal,[9],"1.3 fold enrichment (6-mer frequency, TF over GST control)"
same,binding signal,[10],"1.23 fold enrichment (6-mer frequency, TF over GST control)"
same,binding signal,[11],"1.22 fold enrichment (6-mer frequency, TF over GST control)"
same,binding signal,[12],"1.12 fold enrichment (6-mer frequency, TF over GST control)"
same,binding signal,[13],"1.33 fold enrichment (6-mer frequency, TF over GST control)"
same,binding signal,[14],"1.27 fold enrichment (6-mer frequency, TF over GST control)"
same,binding signal,[15],"1.2 fold enrichment (6-mer frequency, TF over GST control)"
same,binding signal,[16],"1.3 fold enrichment (6-mer frequency, TF over GST control)"
same,binding signal,[17],"1.24 fold enrichment (6-mer frequency, TF over GST control)"
same,binding signal,[18],"1.01 fold enrichment (6-mer frequency, TF over GST control)"
same,binding signal,[19],"1.18 fold enrichment (6-mer frequency, TF over GST control)"
